From PubChem
Sampled rows, rich in hits. Any-hit rate of the full collection: about 4%.
FAS-TE inh = inhibitors of human fatty acid synthase thioesterase domain; P49327; recombinant FAS-TE, OMFH fluorogenic substrate, fluorescence endpoint; inhibition, % at 15 µM; hit rate 0.67% among 360,000; AID 602261;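 active = compounds whose normalised, plate-corrected inhibition of enzyme fluorescence in the single-dose primary screen is 50% or more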
ADAM17 inh = ADAM17 inhibition, QFRET primary screen; P78536; hit rate 0.83% among 370,000; AID 720648; inhibition, % at 6.95 µM; recombinant ADAM17, EDANS/DABCYL FRET peptide cleavage;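 active = inhibition above the mean of compounds lying between control limits plus 3 SD, set per campaign, cut at about 8.5% in these data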
aDG glyco act = alpha-DG glycosylation activation | Pro5-aDG cells, alpha-DG glycosylation AlphaScreen (IIH6); 0% Pro5, 100% B10-LARGE cell signal | activation, % at 10 µM | AID 624168 | hit rate 0.22% among 360,000;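 active = activation of at least 8% versus controls, or a plate z-score of at least 8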;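 note: Pro5 are CHO cells carrying HIG-tagged alpha-DG that lacks glycosylation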
GRIN3A LBD mod = modulates the human NR3A ligand-binding domain | NR3A LBD differential scanning fluorimetry, Tm shift; 0% = protein alone, 100% = glycine-bound protein | Tm shift relative to glycine control, % at 25 µM | hit rate 2.5% among 340,000 | AID 1259313;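 active = melting temperature shift of at least 10% of the positive control shift, at one fixed dose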
ADAM10 inh = ADAM10 inhibition, QFRET primary screen. O14672. recombinant ADAM10, EDANS/DABCYL FRET peptide cleavage, 3 h. inhibition, % at 7 µM. hit rate 0.62% among 370,000;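 active = inhibition above a per-campaign cutoff equal to the mean of compounds falling between control-based bounds plus 3 SD, cut at about 20% in these data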
Target sequence (O14672 214-748 limits assumed): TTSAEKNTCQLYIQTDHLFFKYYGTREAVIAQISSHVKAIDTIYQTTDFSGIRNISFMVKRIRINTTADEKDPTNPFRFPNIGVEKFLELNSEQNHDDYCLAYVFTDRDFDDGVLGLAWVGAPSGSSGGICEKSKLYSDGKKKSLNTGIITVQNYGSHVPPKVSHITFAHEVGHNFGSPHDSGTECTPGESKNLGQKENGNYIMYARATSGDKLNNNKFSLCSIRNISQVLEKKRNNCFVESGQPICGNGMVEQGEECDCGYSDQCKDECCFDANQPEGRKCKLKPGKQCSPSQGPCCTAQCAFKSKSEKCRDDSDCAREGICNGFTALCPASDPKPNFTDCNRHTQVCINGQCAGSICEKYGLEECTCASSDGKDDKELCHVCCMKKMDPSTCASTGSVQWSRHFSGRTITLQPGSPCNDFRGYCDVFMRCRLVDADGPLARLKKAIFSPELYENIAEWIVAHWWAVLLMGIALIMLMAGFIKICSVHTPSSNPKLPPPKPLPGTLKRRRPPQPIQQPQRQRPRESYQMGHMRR
FAS-TE conf = confirmation of human fatty acid synthase thioesterase inhibitors. recombinant FAS-TE, OMFH fluorogenic substrate, fluorescence. inhibition, % at 15 µM. shares compounds with FAS-TE inh. hit rate 45% among 2,300. AID 624325;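 active = compounds inhibiting the enzyme by at least 50% at 15 µM in any one of the replicates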
Each line names hits and unclear results; the compound was inactive in the other large screens (follow-up assays come after a bar, where shown).

O=C(O)CC(NC(=O)C(c1ccccc1)c1ccccc1)c1cccc([N+](=O)[O-])c1 (stereo not given)	FAS-TE inh 52 | FAS-TE conf 64
C/C(=N\Nc1ccc(C(=O)O)cc1)c1ccc2c(c1)Nc1ccccc1S2	FAS-TE inh 71 | FAS-TE conf 61
C=CCNc1oc(-c2ccc(-c3ccccc3)cc2)nc1C#N	none (no result: ADAM17 inh, ADAM10 inh)
O=c1nc(SCc2c(F)cccc2Cl)nc(-c2ccc(Cl)cc2)[nH]1	FAS-TE inh 57 | FAS-TE conf inactive
O=c1oc(-c2ccccc2F)nc2scc(-c3ccccc3)c12	FAS-TE inh 86 | FAS-TE conf 37
Cc1cc(=O)n2[nH]c(-c3ccc(C(C)(C)C)cc3)cc2n1	FAS-TE inh 63 | FAS-TE conf 44
Cc1ccc(NC(=O)CN2C(=O)CSc3ccc(S(=O)(=O)N4CCCCC4)cc32)cc1	FAS-TE inh 56 | FAS-TE conf 42
O=C(Nc1cccc([N+](=O)[O-])c1)Nc1ccc2c(c1)CCC2	FAS-TE inh 53, GRIN3A LBD mod 34 | FAS-TE conf inactive
Cc1ccc(-n2cc(CNCCCn3ccnc3C)c(-c3ccc(F)cc3)n2)cc1	none
O=[N+]([O-])c1cccc(S(=O)(=O)N/N=C\c2ccc3c(c2)OCO3)c1	none
CCOC(=O)C1CCCN(C(=O)c2cc(Cl)ccc2NC(=O)C2=C(C)OCCS2)C1 (stereo not given)	none
C=CCN1c2ccccc2[C@]23C[C@@H](C(=O)OC)N(C(=O)NCCC)C2=NC(C(=O)OC)=C(C(=O)OC)[C@H]13	FAS-TE inh 79 | FAS-TE conf inactive
O=C(NNc1ccc([N+](=O)[O-])cc1)C12CC3CC(CC(C3)C1)C2	FAS-TE inh 52 | FAS-TE conf inactive
COc1ccccc1/C=C\C=N\NC(=O)CCn1nnc2ccccc21	none
CCCOc1ccc(N2C(=O)CC(SC(=NC)Nc3ccc(F)cc3)C2=O)cc1 (stereo not given)	none
Cc1ccc(NC(=O)CN2C(=O)NC(Cc3ccccc3)C2=O)cc1 (stereo not given)	none
CCN1C(=O)[C@H]2[C@@H](c3ccc(C)cc3)N3C(=O)N(c4cccc(Cl)c4)C(=O)[C@@]3(Cc3ccc(Cl)cc3)[C@H]2C1=O	FAS-TE inh 86 | FAS-TE conf 53
Cc1ccc([N+](=O)[O-])cc1NC(=O)CCSc1ccc(Cl)cc1	FAS-TE inh 66 | FAS-TE conf 62
COc1ccc(N2CCN(C(=O)CSc3nc4[nH]ncc4c(=O)n3-c3ccc(Br)cc3)CC2)cc1	none
O=C1c2ccccc2C(=O)N1OS(=O)(=O)c1ccc(F)cc1	FAS-TE inh 71 | FAS-TE conf 50
Cc1ccc(S(=O)(=O)N(Cc2ccccc2)c2ccccc2C(=O)Nc2ccccc2C(=O)NCc2ccco2)cc1	FAS-TE inh 53 | FAS-TE conf inactive
CCC(C)Cn1cnc2c(Sc3c([N+](=O)[O-])ncn3C)nc(N)nc21 (stereo not given)	none
Clc1ccc(Br)c(-c2nc3ccccc3[nH]2)c1	none (no result: GRIN3A LBD mod)
O=C1c2ccc(-c3ccc(Cl)c(C(F)(F)F)c3)cc2S(=O)(=O)c2cccc(C(=O)N3CCN(c4ncc(Br)cn4)CC3)c21	FAS-TE inh 69 | FAS-TE conf inactive
O=C(NCc1ccc2c(c1)OCO2)c1cc([N+](=O)[O-])ccc1N1CCCCC1	FAS-TE inh 64 | FAS-TE conf 54
COc1ccc2cc3cc(C(=O)N4CC(C)CC(C)C4)oc3nc2c1 (stereo not given)	FAS-TE inh 69 (no result: ADAM17 inh, ADAM10 inh) | FAS-TE conf 75
O=C(c1cc2cc3ccc(Cl)cc3nc2o1)N1CCCCCC1	FAS-TE inh 62 (no result: ADAM17 inh, ADAM10 inh) | FAS-TE conf 41
COc1ccccc1NS(=O)(=O)c1cc(NC(=O)C(C)C)ccc1N1CCCCC1	none
C[C@H](CO)N1C[C@H](C)[C@@H](CN(C)Cc2ccc(Cl)c(Cl)c2)Oc2c(NS(=O)(=O)c3ccc(F)cc3)cccc2C1=O	FAS-TE inh 54 | FAS-TE conf 58
COc1cc(CNC(C)(C)CO)ccc1OCC(=O)Nc1ccc(Br)cc1	none
Cc1cccc(OCC(=O)Nc2ccc3c(c2)nc(CCN2CCC(C)CC2)n3C)c1	none
COC(=O)[C@@]1(Cc2ccc(F)cc2)[C@H]2c3cc(C(=O)N4CCCC4)n(CCc4c[nH]c5ccccc45)c3C[C@H]2CN1C(=O)c1ccccc1	FAS-TE inh 62 (no result: GRIN3A LBD mod) | FAS-TE conf inactive
O=C(O)c1ccccc1NS(=O)(=O)c1ccc(NN=Cc2ccc(F)cc2)c([N+](=O)[O-])c1	FAS-TE inh 57, GRIN3A LBD mod 12 (no result: ADAM17 inh, ADAM10 inh) | FAS-TE conf 71
CCOc1ccccc1/C=C(\C#N)C(=O)Nc1cccc(C(=O)O)c1	none
COc1ccc(-c2cc(C(F)F)nc(-n3nc(C)cc3C)n2)cc1	none
CCCNC(=O)NC(=O)c1cnccc1C(F)(F)F	none
Cc1ccc(C(=O)Nc2ccc(C(=O)O)cc2)cc1S(=O)(=O)Nc1cccc([N+](=O)[O-])c1	none
COc1ccccc1NS(=O)(=O)c1ccc(NN=C2CCCC2)c([N+](=O)[O-])c1	none
CC(C)C[C@H]1C(=O)N2CCC[C@H]2[C@]2(O)O[C@](NC(=O)C3C=C4c5cccc6[nH]c(Br)c(c56)C[C@H]4N(C)C3)(C(C)C)C(=O)N12 (stereo not given in full)	FAS-TE inh 52 | FAS-TE conf inactive
CC1CCN(C(=O)c2[nH]cnc2C(=O)Nc2ccc(Cl)cc2)CC1	FAS-TE inh 54 | FAS-TE conf inactive
CCC(=O)NNc1ncnc2c1cnn2-c1cccc(C)c1	none
N#CCSc1nc2c(sc(=S)n2Cc2ccco2)c(=O)n1-c1ccc(F)cc1	FAS-TE inh 58 | FAS-TE conf inactive
CCCC(=O)Nc1cc(C)c(NC(=O)c2ccncc2)cn1	none
COC(=O)c1ccccc1NC(=O)CSc1nnc(-c2ccncc2)o1	none
COc1ccc(/C=N/NC(=O)c2cc[n+]([O-])cc2)cc1	none
CCC(C(=O)NCc1ccco1)N(C(=O)CNS(=O)(=O)c1ccccc1)C1CCCCC1 (stereo not given)	none
COc1ccccc1/C=C(\NC(=O)c1ccc(OC)c(OC)c1)C(=O)Nc1cc([N+](=O)[O-])ccc1C	FAS-TE inh 60 | FAS-TE conf 71
COc1ccc(/C=C(/NC(=O)c2cccc([N+](=O)[O-])c2)C(=O)O)cc1OC	none
